# According to PubChem BioAssay AID1159580 (chemical genetic matrix, 2015):
# Screen size: about 5,500 compounds; about 2,000 (36%) were called active. Not shown: some 18% with an inconclusive outcome. Some of the results follow. A number with no mark means an inactive call. Cut-off read from the data, not from the text of the source: active = normalized growth mostly below about 0.91 (no sharp cut-off); inconclusive = no clear call, values can overlap the other calls; inactive = mostly above about 0.92.
# Assay: chemical genetic growth profiling, strain panel (AID 1159580);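 note: tested at 20 µM; growth read once vehicle control cultures reached saturation at 30 °C; 1 = growth at the plate median or of vehicle wells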
# Details: S. cerevisiae deletion strains, growth OD
# [1] = locus YAR019C, strain CDC15, stronger effect = lower value
# [2] = locus YBL105C, strain PKC1, stronger effect = lower value
# [3] = locus YBR135W, strain CKS1, stronger effect = lower value
# [4] = locus YBR136W, strain MEC1, stronger effect = lower value
# [5] = locus YBR160W, strain CDC28, stronger effect = lower value
# [6] = locus YDL017W, strain CDC7, stronger effect = lower value
# [7] = locus YDL028C, strain MPS1, stronger effect = lower value
# [8] = locus YDL101C, strain DUN1, stronger effect = lower value
# [9] = locus YDL108W, strain KIN28, stronger effect = lower value
# [10] = locus YDL132W, strain cdc53, stronger effect = lower value
# [11] = locus YDL214C, strain PRR2, stronger effect = lower value
# [12] = locus YDR052C, strain DBF4, stronger effect = lower value
# [13] = locus YDR054C, strain cdc34, stronger effect = lower value
# [14] = locus YDR226W, strain ADK1, stronger effect = lower value
# [15] = locus YDR477W, strain SNF1, stronger effect = lower value
# [16] = locus YER123W, strain YCK3, stronger effect = lower value
# [17] = locus YER133W, strain GLC7, stronger effect = lower value
# [18] = locus YFL009W, strain cdc4, stronger effect = lower value
# [19] = locus YFL029C, strain CAK1, stronger effect = lower value
# [20] = locus YFR003C, strain YPI1, stronger effect = lower value
# [21] = locus YFR019W, strain FAB1, stronger effect = lower value
# [22] = locus YFR028C, strain CDC14, stronger effect = lower value
# [23] = locus YGR040W, strain KSS1, stronger effect = lower value
# [24] = locus YGR052W, strain FMP48, stronger effect = lower value
# [25] = locus YGR092W, strain DBF2, stronger effect = lower value
# [26] = locus YHR030C, strain SLT2, stronger effect = lower value
# [27] = locus YHR079C, strain IRE1, stronger effect = lower value
# [28] = locus YHR082C, strain KSP1, stronger effect = lower value
# [29] = locus YHR205W, strain SCH9, stronger effect = lower value
# [30] = locus YIL147C, strain SLN1, stronger effect = lower value
# [31] = locus YJL095W, strain BCK1, stronger effect = lower value
# [32] = locus YJL128C, strain PBS2, stronger effect = lower value
# [33] = locus YJL157C, strain FAR1, stronger effect = lower value
# [34] = locus YJR016C, strain ILV3, stronger effect = lower value
# [35] = locus YJR066W, strain TOR1 (second series), stronger effect = lower value
# [36] = locus YJR066W, strain TOR1, stronger effect = lower value
# [37] = locus YKL048C, strain ELM1, stronger effect = lower value
# [38] = locus YKL067W, strain YNK1, stronger effect = lower value
# [39] = locus YKL101W, strain HSL1, stronger effect = lower value
# [40] = locus YKL193C, strain SDS22, stronger effect = lower value
# [41] = locus YKL203C, strain TOR2, stronger effect = lower value
# [42] = locus YLR113W, strain HOG1, stronger effect = lower value
# [43] = locus YLR133W, strain CKI1, stronger effect = lower value
# [44] = locus YLR403W, strain SFP1, stronger effect = lower value
# [45] = locus YML070W, strain DAK1, stronger effect = lower value
# [46] = locus YMR001C, strain CDC5, stronger effect = lower value
# [47] = locus YMR205C, strain PFK2 (second series), stronger effect = lower value
# [48] = locus YMR277W, strain FCP1, stronger effect = lower value
# [49] = locus YNL006W, strain LST8, stronger effect = lower value
# [50] = locus YNL020C, strain ARK1, stronger effect = lower value
# [51] = locus YNL161W, strain CBK1, stronger effect = lower value
# [52] = locus YNL183C, strain NPR1, stronger effect = lower value
# [53] = locus YNL207W, strain RIO2, stronger effect = lower value
# [54] = locus YNL222W, strain SSU72, stronger effect = lower value
# [55] = locus YNL307C, strain MCK1 (second series), stronger effect = lower value
# [56] = locus YOL078W, strain AVO1, stronger effect = lower value
# [57] = locus YOL136C, strain PFK27, stronger effect = lower value
# [58] = locus YOR061W, strain CKA2, stronger effect = lower value
# [59] = locus YOR119C, strain RIO1, stronger effect = lower value
# [60] = locus YOR231W, strain MKK1, stronger effect = lower value
# [61] = locus YOR329C, strain SCD5, stronger effect = lower value
# [62] = locus YPL031C, strain PHO85, stronger effect = lower value
# [63] = locus YPL153C, strain RAD53, stronger effect = lower value
# [64] = locus YPL204W, strain HRR25, stronger effect = lower value
# [65] = locus YPL209C, strain IPL1, stronger effect = lower value
# [66] = locus YPL256C, strain CLN2, stronger effect = lower value
# [67] = locus YPR025C, strain CCL1, stronger effect = lower value
# [68] = locus YPR106W, strain ISR1, stronger effect = lower value
# [69] = locus YPR111W, strain DBF20, stronger effect = lower value
# [70] = strain NNK1, stronger effect = lower value
# [71] = strain TSCII, stronger effect = lower value
compound,measurement,setting,value
CC(=O)Oc1ccc2c(=O)c(Oc3ccc(Cl)cc3)c(C)oc2c1,normalized growth,[1],0.969
same,normalized growth,[2],0.964
same,normalized growth,[3],0.968
same,normalized growth,[4],0.954
same,normalized growth,[5],0.962
same,normalized growth,[6],0.963
same,normalized growth,[7],0.956
same,normalized growth,[8],0.951
same,normalized growth,[9],0.958
same,normalized growth,[10],0.96
same,normalized growth,[11],0.938
same,normalized growth,[12],0.959
same,normalized growth,[13],0.96
same,normalized growth,[14],0.957
same,normalized growth,[15],0.945
same,normalized growth,[16],0.918
same,normalized growth,[17],0.939
same,normalized growth,[18],0.97
same,normalized growth,[19],0.964
same,normalized growth,[20],0.968
same,normalized growth,[21],0.979
same,normalized growth,[22],0.963
same,normalized growth,[23],0.953
same,normalized growth,[24],0.887
same,normalized growth,[25],0.692
same,normalized growth,[26],0.802 (active)
same,normalized growth,[27],0.897
same,normalized growth,[28],0.917
same,normalized growth,[29],0.776
same,normalized growth,[30],0.947
same,normalized growth,[31],0.7
same,normalized growth,[32],0.923
same,normalized growth,[33],0.973
same,normalized growth,[34],0.964
same,normalized growth,[35],0.953
same,normalized growth,[36],0.896
same,normalized growth,[37],0.933
same,normalized growth,[38],0.94
same,normalized growth,[39],0.908
same,normalized growth,[40],0.953
same,normalized growth,[41],0.968
same,normalized growth,[42],0.768 (active)
same,normalized growth,[43],0.952
same,normalized growth,[44],0.887
same,normalized growth,[45],0.921
same,normalized growth,[46],0.961
same,normalized growth,[47],0.935
same,normalized growth,[48],0.969
same,normalized growth,[49],0.985
same,normalized growth,[50],0.952
same,normalized growth,[51],0.965
same,normalized growth,[52],0.875
same,normalized growth,[53],0.953
same,normalized growth,[54],0.97
same,normalized growth,[55],0.808
same,normalized growth,[56],0.95
same,normalized growth,[57],0.933
same,normalized growth,[58],0.959
same,normalized growth,[59],0.995
same,normalized growth,[60],0.834
same,normalized growth,[61],0.961
same,normalized growth,[62],0.935
same,normalized growth,[63],0.954
same,normalized growth,[64],0.943
same,normalized growth,[65],0.96
same,normalized growth,[66],0.909
same,normalized growth,[67],0.965
same,normalized growth,[68],0.955
same,normalized growth,[69],0.941
same,normalized growth,[70],0.94
same,normalized growth,[71],0.964
COC(=O)c1ccc(Oc2c(C(F)(F)F)oc3cc(O)ccc3c2=O)cc1,normalized growth,[1],0.976
same,normalized growth,[2],0.976
same,normalized growth,[3],0.975
same,normalized growth,[4],0.974
same,normalized growth,[5],0.986
same,normalized growth,[6],0.977
same,normalized growth,[7],0.979
same,normalized growth,[8],0.982
same,normalized growth,[9],0.976
same,normalized growth,[10],0.961
same,normalized growth,[11],0.949
same,normalized growth,[12],0.984
same,normalized growth,[13],0.959
same,normalized growth,[14],0.964
same,normalized growth,[15],0.948
same,normalized growth,[16],0.924
same,normalized growth,[17],0.929
same,normalized growth,[18],0.969
same,normalized growth,[19],0.976
same,normalized growth,[20],0.974
same,normalized growth,[21],0.938
same,normalized growth,[22],0.965
same,normalized growth,[23],0.941
same,normalized growth,[24],0.962
same,normalized growth,[25],0.948
same,normalized growth,[26],0.902
same,normalized growth,[27],0.926
same,normalized growth,[28],1.01
same,normalized growth,[29],0.949
same,normalized growth,[30],0.978
same,normalized growth,[31],0.904
same,normalized growth,[32],0.941
same,normalized growth,[33],0.936
same,normalized growth,[34],0.974
same,normalized growth,[35],0.93
same,normalized growth,[36],1.01
same,normalized growth,[37],0.968
same,normalized growth,[38],0.956
same,normalized growth,[39],0.945
same,normalized growth,[40],0.967
same,normalized growth,[41],1.01
same,normalized growth,[42],0.869
same,normalized growth,[43],0.95
same,normalized growth,[44],0.938
same,normalized growth,[45],0.934
same,normalized growth,[46],0.972
same,normalized growth,[47],0.969
same,normalized growth,[48],0.978
same,normalized growth,[49],0.972
same,normalized growth,[50],0.949
same,normalized growth,[51],0.962
same,normalized growth,[52],1.02
same,normalized growth,[53],0.969
same,normalized growth,[54],0.979
same,normalized growth,[55],0.95
same,normalized growth,[56],0.97
same,normalized growth,[57],0.933
same,normalized growth,[58],0.968
same,normalized growth,[59],1.02
same,normalized growth,[60],0.967
same,normalized growth,[61],0.975
same,normalized growth,[62],0.94
same,normalized growth,[63],0.935
same,normalized growth,[64],0.95
same,normalized growth,[65],0.971
same,normalized growth,[66],0.9
same,normalized growth,[67],0.98
same,normalized growth,[68],0.979
same,normalized growth,[69],0.979
same,normalized growth,[70],0.973
same,normalized growth,[71],0.96
